Test results: article PMC10954555

Biological target: Probable ATP-dependent RNA helicase DDX23 (UniProt Q9BUQ8)
Assay: cross-link between two proteins; cross-linking mass spectrometry; other

Chain of Probable ATP-dependent RNA helicase DDX23 (Q9BUQ8 whole entry): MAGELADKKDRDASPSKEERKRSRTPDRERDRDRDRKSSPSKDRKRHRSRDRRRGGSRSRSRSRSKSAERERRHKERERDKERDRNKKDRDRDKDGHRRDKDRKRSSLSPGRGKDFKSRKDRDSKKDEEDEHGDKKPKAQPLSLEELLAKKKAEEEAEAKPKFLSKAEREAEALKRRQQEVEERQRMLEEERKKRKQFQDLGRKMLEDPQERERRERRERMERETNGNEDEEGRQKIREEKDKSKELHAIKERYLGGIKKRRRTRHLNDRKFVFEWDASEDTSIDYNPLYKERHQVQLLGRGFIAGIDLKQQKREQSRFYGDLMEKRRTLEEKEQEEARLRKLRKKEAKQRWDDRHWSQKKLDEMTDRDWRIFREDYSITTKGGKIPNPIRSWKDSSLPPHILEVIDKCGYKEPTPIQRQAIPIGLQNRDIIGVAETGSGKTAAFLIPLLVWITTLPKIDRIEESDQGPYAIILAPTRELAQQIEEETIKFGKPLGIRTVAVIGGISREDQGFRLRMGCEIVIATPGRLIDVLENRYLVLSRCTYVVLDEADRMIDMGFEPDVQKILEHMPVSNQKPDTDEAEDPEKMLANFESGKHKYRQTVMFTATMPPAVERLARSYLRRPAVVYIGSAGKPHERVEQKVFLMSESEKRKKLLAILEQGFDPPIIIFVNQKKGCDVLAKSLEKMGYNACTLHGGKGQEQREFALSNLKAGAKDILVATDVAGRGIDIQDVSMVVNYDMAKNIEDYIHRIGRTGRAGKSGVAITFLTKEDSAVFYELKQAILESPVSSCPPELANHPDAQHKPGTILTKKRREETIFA

Listed as a hit, yes:
U5 small nuclear ribonucleoprotein 200 kDa helicase, O75643
116 kDa U5 small nuclear ribonucleoprotein component, Q15029
Pre-mRNA-processing factor 6, O94906
U4/U6.U5 tri-snRNP-associated protein 1, O43290
